In PubChem BioAssay AID2685 (National Center for Advancing Translational Sciences (NCATS), 2010):
Among all 320,000 compounds or so, about 2,100 (0.66%) were called active. Not shown: some 53% with an inconclusive outcome. Calls follow the shape of the dose curve; as a rule, active = well fitted inhibition curve with a large enough effect in the signal ratio, with a control signal flat (not every such curve was filed as active); inconclusive = small, poorly fitted or top-dose-only effect, or effect the other way, or a change in a side signal; inactive = flat fitted curve, though single readings scatter; the % refers to the signal ratio. Many of the other results were omitted from the sample, so actives are more common in it than they were.

Assay: qHTS Assay for Lipid Storage Modulators in Drosophila S3 Cells;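 as to cell number change: cells counted by Cell Tracker Red CMTPX staining in the red channel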
Details: BODIPY lipid droplet fluorescence, 18-24 h, cells fed with added oleic acid; cell number change: measured here: cell count max response; series mostly up to 46.1 µM
Outline: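 Drosophila S3 cells loaded with oleic acid (400 uM, as added) and compounds at several concentrations; lipid droplets imaged by 488-nm laser-scanning cytometry, 500–530 nm intensity and object ratio to cell channel. Percent activity normalized to 20 uM Triacsin C.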
Potency is read from the fitted curve at half-maximal effect.

Structure (SMILES)	Potency	cell number change
CN(C)CCOc1ccccc1-c1ccccc1	23100 nM (active)	-29.9%
COc1cccc(NC(=O)CSc2nc3scc(C)c3c(=O)[nH]2)c1	580 nM (active)	2.56%
O=C(/C=C/c1ccccc1[N+](=O)[O-])NCCN1C(=O)S/C(=C\c2ccc(F)cc2)C1=O	inactive	-11.5%
COc1cccc(CNC(=O)CCCCCn2c(=S)[nH]c3ccc(N4CCOCC4)cc3c2=O)c1	inactive	4.01%
COc1ccc(OC)c(NC(=O)CCCC(=O)NC2CCCCC2)c1	7310 nM (active)	-7.97%
O=C(O)c1cc(-c2ccccc2)n[nH]1	inactive	-6.51%
CCc1cccc2cc3c(N)c(C(=O)Nc4ccc(S(=O)(=O)N5CCCC5)cc4)sc3nc12	5800 nM (active)	0.905%
Cn1c(=O)c(C(=O)NNC(=O)c2ccccc2Br)c(O)c2ccccc21	inactive	7.83%
COc1cc(OC)c(/C=N/NC(=O)Cn2nc([N+](=O)[O-])cc2C)c(OC)c1	inactive	
CCOC(=O)C1CCN(CC(=O)c2c(C)[nH]c3ccccc23)CC1	inactive	
COc1ccc(CCN(C)C(=O)c2cc(-c3ccccc3)nc3ccccc23)cc1OC	inactive	-2.7%
COc1ccc(/C=C/C(=O)c2ccc([N+](=O)[O-])o2)cc1	inactive	5.86%
O=C(NCCCN1CCOCC1)C1(c2ccccc2)CCCC1	inactive	-15.4%
CCOc1cc(CNCCCN2CCOCC2)ccc1OCC(=O)Nc1cccc2ccccc12	inactive	9%
CCOC(=O)C1=C(C)N=C2SCCC(=O)N2C1c1cccs1 (centres undefined)	inactive	-2.29%
COc1ccc(C(=O)NCc2nnc(SCC(=O)N3CCCC3)o2)cc1	inactive	
Cc1ccc(C(=O)CSc2nnc(-c3ccccc3)n2-c2ccccc2)o1	inactive	6.85%
Nc1c(Cl)cc(C2=NCCn3nc4cc([N+](=O)[O-])ccc4c32)cc1Cl	5170 nM (active)	13.3%
Cn1cnnc1SCC(=O)N1c2ccccc2-c2c(ssc2=S)C1(C)C	inactive	1.3%
COc1ccc(-n2nc(C(=O)NCC(=O)NCCCN3CCOCC3)c3ccccc3c2=O)cc1	inactive	-8.11%
COC(=O)c1c(NC(=O)c2cccnc2Cl)sc(C(=O)N(C)C)c1C	inactive	7.02%

Structure (SMILES)	Potency	cell number change
Cc1ccc(NS(=O)(=O)c2cc(C(=O)N3CCN(C)CC3)ccc2C)cc1C	inactive	
CCOc1ccccc1C(=O)Nc1ccc(S(=O)(=O)Nc2nccc(C)n2)cc1	inactive	-4.06%
CCc1ccc2oc(=O)cc(CN3CCN(Cc4ccccc4)CC3)c2c1	inactive	4.49%
O=C(Nc1cccc(F)c1)c1c(F)c(F)c(F)c(F)c1F	inactive	
COC(=O)c1ccc(CSc2nnc(N)s2)cc1	inactive	1.22%
COc1ccc(NC(=O)N2CCCC(CNS(=O)(=O)c3cccs3)C2)c(C)c1 (centres undefined)	inactive	-5.03%
O=C(Nc1cccc2ccccc12)N1CCN(c2ncccn2)CC1	inactive	15%
c1ccc(C(c2ccccc2)N2CCN(c3ccc4ccccc4n3)CC2)cc1	inactive	9.37%
CCOc1ccc(NC(=O)C2CCCN2S(=O)(=O)c2ccc(OCC)cc2)cc1 (centres undefined)	651 nM (active)	9.72%
COC(CNC(=O)c1ccc(CS(=O)(=O)c2ccc(C)cc2)o1)OC	inactive	23.5%
Cc1nc(Cl)sc1C(=O)Nc1ccccc1Cl	inactive	-11.3%
CCCCC(=O)N1CCCC(C(=O)OCC)C1 (centres undefined)	inactive	23.1%
Cc1ccc(C(=O)NCc2cccnc2)o1	inactive	-7.92%
CC(NC(=O)C12CC3CC(CC(C3)C1)C2)C(=O)N/N=C/C1=C(N2CCOCC2)C(=C\c2cccc([N+](=O)[O-])c2)/CC1 (centres undefined)	13000 nM (active)	4.98%
Cc1cc(CN2CCCC(N3CCc4ccccc4C3)C2)cc(C)c1O (centres undefined)	inactive	-2.22%
COc1ccc(C2C(C(=O)NCc3cccnc3)c3ccccc3C(=O)N2C)cc1OC (centres undefined)	2590 nM (active)	-17.1%
COc1ccccc1NC(=O)c1c(Nc2ccccc2C)sc(C(=O)Nc2cccc(Cl)c2)c1N	1640 nM (active)	-26.6%
CN(Cc1c(C(=O)N/N=C/c2ccccc2)nnn1-c1nonc1N)c1ccccc1	4610 nM (active)	-11.2%
CC(C)n1c(N)c(C#N)c2ccc([N+](=O)[O-])cc2c1=O	inactive	17.3%
CCOc1ccccc1CNC(=O)CCC(=O)N1Cc2ccccc2Oc2ncccc21	inactive	-10.6%
COC(=O)C(C)SC1=N/C(=C/c2ccc(-n3cncn3)cc2)C(=O)N1 (centres undefined)	inactive	-12.1%

Structure (SMILES)	Potency	cell number change
COc1ccc(NC(=O)C(CC(C)C)NC(=O)C2CCCCC2)c(OC)c1 (centres undefined)	inactive	-5.85%
CCOC(=O)c1ccc(-c2ccc(/C=N/NC(=O)Cc3nnc(N)s3)o2)cc1	inactive	-10.3%
Cc1cc(C)cc(C(=O)Nc2ccc(NC(=O)c3cccs3)cc2)c1	inactive	17.7%
c1ccc(OCc2nc3c4c(ncn3n2)-c2ccccc2CC42CCCC2)cc1	inactive	-10.9%
O=C(CCC(=O)NNC(=O)COc1ccc(Br)cc1)NCc1ccccc1	inactive	6.5%
Cc1ccc(S(=O)(=O)CCN2CCN(c3ccccc3)CC2)cc1	inactive	-10.3%
CCOC(=O)N1CCN(C(=O)c2ccc3c(=O)n(CCc4ccccc4)c(=O)[nH]c3c2)CC1	inactive	
CC(C)(C)c1ccc(OCc2nnc(SCC(N)=O)n2N)cc1	inactive	
CSc1cc(C)n(-c2ccc(Cl)cc2)c(=S)c1C(C)=O	inactive	5.69%
CCCN1Cc2cccc(C(=O)NCCCOC(C)C)c2C1=O	inactive	2.03%
Cc1ccccc1C(=O)NC1CCN(C(=O)Nc2ccc(F)cc2)CC1	inactive	8.56%
COc1cc(C(c2sc3ncnn3c2O)N2CCN(c3ccccc3F)CC2)cc(OC)c1OC (centres undefined)	inactive	14.8%
CCCCCCSc1ccc([C@@H]2[C@H]3C(=O)N(CC)C(=O)[C@H]3[C@]3(C(=O)OC)CCCN23)cc1	517 nM (active)	
CCOC(=O)C1CCN(CC(O)COCc2ccc(Cl)cc2)CC1 (centres undefined)	18400 nM (active)	16.5%
COc1ccc(/C=C2\SC(=O)N(CCNC(=O)C3CC4C=CC3C4)C2=O)cc1 (centres undefined)	inactive	
CC(C)C(=O)N=c1sc2cccc(F)c2n1C	inactive	19.6%
COCC(C)NC(=O)C(C)N1c2cccc3cccc(c23)S1(=O)=O (centres undefined)	inactive	3.31%
O=C(O)CCCC(=O)Nc1ccc(N=Nc2ccccc2)cc1	inactive	17%
O=C(NC(Cc1ccccc1)C(=O)O)/C(=C\c1cccc([N+](=O)[O-])c1)NC(=O)c1ccco1 (centres undefined)	inactive	
CC(=C/c1ccco1)/C=N/NC(=O)c1nnn(-c2nonc2N)c1CN(C)C	inactive	
CCOc1ccc(NC(=O)C2CCN(S(=O)(=O)c3ccc4c(c3)NC(=O)C(C)S4)CC2)cc1 (centres undefined)	1030 nM (active)	
